Test results as given in ChEMBL document CHEMBL3988442, “University of Dundee, Small-Polar-MMV Screening Library” (2021).
For some assays here: Potency and affinity values are given separately.

Experiments:
Design in all cases: scale not given: direction of the effect not stated beside the values
[1] = molecular target: Protein translocase subunit SecA (Escherichia coli (strain K12)) (UniProt P10408); test: Assay to Identify E. coli SecA ATPase Inhibitors; type: functional; details: 30 µM
[2] = molecular target: T1, Ubiquitin-activating enzyme e1, putative (Leishmania donovani (strain BPK282A1)) (UniProt E9BSI1); test: Leishmania donovani Ubiquitin Activating Enzyme (LdE1); type: functional; details: 30 µM
T1 sequence (whole entry): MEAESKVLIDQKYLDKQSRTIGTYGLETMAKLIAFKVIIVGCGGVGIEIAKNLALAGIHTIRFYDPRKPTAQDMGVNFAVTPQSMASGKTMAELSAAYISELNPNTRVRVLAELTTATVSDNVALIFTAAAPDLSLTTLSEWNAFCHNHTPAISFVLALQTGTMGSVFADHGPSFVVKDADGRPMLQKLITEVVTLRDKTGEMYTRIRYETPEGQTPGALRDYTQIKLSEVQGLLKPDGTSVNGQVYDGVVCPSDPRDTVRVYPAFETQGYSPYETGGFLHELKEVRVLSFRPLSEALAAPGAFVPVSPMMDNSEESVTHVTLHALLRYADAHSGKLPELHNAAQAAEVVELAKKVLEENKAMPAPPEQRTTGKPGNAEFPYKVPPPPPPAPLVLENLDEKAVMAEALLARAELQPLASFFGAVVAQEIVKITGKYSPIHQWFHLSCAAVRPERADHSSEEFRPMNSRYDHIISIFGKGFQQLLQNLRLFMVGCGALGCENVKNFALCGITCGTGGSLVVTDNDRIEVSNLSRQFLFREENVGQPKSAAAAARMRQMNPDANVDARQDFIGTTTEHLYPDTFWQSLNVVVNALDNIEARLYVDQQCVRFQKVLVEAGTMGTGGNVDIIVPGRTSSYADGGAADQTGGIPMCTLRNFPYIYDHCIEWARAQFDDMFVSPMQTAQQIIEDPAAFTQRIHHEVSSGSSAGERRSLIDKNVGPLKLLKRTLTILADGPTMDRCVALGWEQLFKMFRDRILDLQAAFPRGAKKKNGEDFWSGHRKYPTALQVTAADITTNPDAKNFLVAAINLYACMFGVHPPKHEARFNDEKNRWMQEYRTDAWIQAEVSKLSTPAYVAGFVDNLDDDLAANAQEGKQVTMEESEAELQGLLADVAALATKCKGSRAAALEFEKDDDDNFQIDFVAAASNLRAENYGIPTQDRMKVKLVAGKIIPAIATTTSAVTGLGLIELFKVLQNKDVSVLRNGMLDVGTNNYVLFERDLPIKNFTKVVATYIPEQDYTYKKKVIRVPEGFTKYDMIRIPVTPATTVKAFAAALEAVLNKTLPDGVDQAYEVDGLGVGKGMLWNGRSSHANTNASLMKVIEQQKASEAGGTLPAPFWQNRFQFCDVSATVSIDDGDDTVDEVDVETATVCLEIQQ

[3] = molecular target: AMP-activated protein kinase, AMPK (Homo sapiens) (UniProt P54646+O43741+P54619+Q9UGJ0+Q9Y478+Q13131+Q9UGI9); test: AMP-dependent Kinase enzyme assay. An in vitro enzyme assay that detects ADP turnover that is directly proportional to AMPK activity. This uses naive AMPK that is activated during the assay with MK-8722; type: functional; details: 30 µM
[4] = molecular target: Sialic acid-binding Ig-like lectin 9 (Homo sapiens) (UniProt Q9Y336); test: Hs-Siglec9 ALPHAscreen SOP 20170721; details: 10 µM
Chain of Sialic acid-binding Ig-like lectin 9 (Homo sapiens) (Q9Y336 whole entry): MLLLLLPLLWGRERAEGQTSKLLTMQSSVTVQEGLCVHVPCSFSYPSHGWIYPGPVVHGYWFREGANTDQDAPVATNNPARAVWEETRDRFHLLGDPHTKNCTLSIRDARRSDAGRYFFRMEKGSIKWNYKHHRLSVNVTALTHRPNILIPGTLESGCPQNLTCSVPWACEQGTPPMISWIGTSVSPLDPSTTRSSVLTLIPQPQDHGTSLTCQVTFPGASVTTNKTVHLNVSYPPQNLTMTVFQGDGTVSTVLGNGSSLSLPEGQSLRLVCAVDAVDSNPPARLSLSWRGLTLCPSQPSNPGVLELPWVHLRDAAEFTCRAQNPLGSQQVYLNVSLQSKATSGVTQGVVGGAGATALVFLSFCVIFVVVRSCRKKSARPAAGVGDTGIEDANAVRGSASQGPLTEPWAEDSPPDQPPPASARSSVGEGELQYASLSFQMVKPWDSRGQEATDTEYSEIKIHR

[5] = system: Trypanosoma cruzi; test: Trypanosoma cruzi phosphomannomutase and mannose-1-phosphate guanylyltransferase assay; type: functional; details: 10 µM
[6] = molecular target: T2, Arginase-2, mitochondrial (Homo sapiens) (UniProt P78540); test: in vitro enzyme assay to detect the production of urea directly proportional to the activity of Arginase II; type: functional; details: 33.3 µM; further: in the data most compounds retested in dose-response had high values
T2 sequence (whole entry): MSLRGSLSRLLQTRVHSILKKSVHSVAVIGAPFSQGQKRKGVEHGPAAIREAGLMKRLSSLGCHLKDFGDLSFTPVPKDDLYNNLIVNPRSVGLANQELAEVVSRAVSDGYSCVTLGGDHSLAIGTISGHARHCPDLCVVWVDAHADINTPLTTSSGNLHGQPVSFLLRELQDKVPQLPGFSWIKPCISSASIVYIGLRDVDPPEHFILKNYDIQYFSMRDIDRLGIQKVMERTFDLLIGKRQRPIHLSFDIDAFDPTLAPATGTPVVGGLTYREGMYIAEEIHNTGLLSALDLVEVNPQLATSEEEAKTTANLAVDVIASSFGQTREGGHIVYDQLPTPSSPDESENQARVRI

[7] = molecular target: T3, Proteasome subunit beta (Trypanosoma cruzi) (UniProt O96673); test: Trypanosoma cruzi proteasome chymotrypsin-like activity (TcProtChymo) assay.; further: in the data most compounds retested in dose-response had high values; type: functional; details: 9.37 µM
T3 sequence (whole entry): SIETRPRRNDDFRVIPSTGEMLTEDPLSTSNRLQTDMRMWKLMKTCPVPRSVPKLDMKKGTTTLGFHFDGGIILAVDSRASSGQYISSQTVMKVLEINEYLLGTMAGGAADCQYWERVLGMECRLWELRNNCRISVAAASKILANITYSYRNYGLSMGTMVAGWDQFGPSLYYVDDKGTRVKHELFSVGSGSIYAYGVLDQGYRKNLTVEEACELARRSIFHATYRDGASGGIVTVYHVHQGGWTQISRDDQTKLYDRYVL

[8] = species on record: Homo sapiens; test: To identify inhibition of the IFN signalling (Jak-Stat) pathway via expression of an eGFP reporter gene under the control of an IFN-stimulated response element (ISRE) containing MxA promoter.; type: functional; details: 30 µM
[9] = molecular target: T4, Tyrosyl-tRNA synthetase, putative (Trypanosoma cruzi (strain CL Brener)) (UniProt Q4DSP6); test: Trypanosoma cruzi tyrosyl tRNA synthetase (TcYRS) _High Tyrosine SOP; type: functional; details: 30 µM; further: in the data most compounds retested in dose-response had high values
T4 sequence (whole entry): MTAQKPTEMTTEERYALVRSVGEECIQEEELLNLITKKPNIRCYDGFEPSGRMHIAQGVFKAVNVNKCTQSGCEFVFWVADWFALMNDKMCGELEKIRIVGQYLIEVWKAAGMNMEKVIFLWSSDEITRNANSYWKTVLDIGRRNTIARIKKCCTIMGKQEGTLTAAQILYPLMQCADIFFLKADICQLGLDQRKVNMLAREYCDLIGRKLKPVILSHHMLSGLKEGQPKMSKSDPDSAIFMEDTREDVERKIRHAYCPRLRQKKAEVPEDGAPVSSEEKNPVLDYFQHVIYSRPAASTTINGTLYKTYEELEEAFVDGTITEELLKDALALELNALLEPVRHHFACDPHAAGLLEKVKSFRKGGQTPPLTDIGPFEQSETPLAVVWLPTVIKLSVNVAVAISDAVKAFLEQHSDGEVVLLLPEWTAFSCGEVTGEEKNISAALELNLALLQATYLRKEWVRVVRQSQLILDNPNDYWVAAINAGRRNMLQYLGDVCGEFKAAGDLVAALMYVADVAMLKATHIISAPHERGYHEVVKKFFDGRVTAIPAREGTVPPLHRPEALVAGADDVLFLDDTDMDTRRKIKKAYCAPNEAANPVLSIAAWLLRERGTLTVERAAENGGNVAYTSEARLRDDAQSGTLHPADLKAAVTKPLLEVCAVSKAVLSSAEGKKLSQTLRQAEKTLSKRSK

[10] = molecular target: T4, Tyrosyl-tRNA synthetase, putative (Trypanosoma cruzi (strain CL Brener)); test: Trypanosoma cruzi tyrosyl tRNA synthetase (TcYRS) SOP; type: functional; details: 30 µM
[11] = molecular target: Chromo domain-containing protein 1 (Saccharomyces cerevisiae (strain ATCC 204508 / S288c) (Baker's yeast)) (UniProt P32657); test: ScCHD-1 Enzyme Inhibition Assay; type: functional; details: 30 µM; further: in the data most compounds retested in dose-response had high values
Chain of Chromo domain-containing protein 1 (Saccharomyces cerevisiae (strain ATCC 204508 / S288c) (Baker's yeast)) (P32657 whole entry, the tested form may be a part): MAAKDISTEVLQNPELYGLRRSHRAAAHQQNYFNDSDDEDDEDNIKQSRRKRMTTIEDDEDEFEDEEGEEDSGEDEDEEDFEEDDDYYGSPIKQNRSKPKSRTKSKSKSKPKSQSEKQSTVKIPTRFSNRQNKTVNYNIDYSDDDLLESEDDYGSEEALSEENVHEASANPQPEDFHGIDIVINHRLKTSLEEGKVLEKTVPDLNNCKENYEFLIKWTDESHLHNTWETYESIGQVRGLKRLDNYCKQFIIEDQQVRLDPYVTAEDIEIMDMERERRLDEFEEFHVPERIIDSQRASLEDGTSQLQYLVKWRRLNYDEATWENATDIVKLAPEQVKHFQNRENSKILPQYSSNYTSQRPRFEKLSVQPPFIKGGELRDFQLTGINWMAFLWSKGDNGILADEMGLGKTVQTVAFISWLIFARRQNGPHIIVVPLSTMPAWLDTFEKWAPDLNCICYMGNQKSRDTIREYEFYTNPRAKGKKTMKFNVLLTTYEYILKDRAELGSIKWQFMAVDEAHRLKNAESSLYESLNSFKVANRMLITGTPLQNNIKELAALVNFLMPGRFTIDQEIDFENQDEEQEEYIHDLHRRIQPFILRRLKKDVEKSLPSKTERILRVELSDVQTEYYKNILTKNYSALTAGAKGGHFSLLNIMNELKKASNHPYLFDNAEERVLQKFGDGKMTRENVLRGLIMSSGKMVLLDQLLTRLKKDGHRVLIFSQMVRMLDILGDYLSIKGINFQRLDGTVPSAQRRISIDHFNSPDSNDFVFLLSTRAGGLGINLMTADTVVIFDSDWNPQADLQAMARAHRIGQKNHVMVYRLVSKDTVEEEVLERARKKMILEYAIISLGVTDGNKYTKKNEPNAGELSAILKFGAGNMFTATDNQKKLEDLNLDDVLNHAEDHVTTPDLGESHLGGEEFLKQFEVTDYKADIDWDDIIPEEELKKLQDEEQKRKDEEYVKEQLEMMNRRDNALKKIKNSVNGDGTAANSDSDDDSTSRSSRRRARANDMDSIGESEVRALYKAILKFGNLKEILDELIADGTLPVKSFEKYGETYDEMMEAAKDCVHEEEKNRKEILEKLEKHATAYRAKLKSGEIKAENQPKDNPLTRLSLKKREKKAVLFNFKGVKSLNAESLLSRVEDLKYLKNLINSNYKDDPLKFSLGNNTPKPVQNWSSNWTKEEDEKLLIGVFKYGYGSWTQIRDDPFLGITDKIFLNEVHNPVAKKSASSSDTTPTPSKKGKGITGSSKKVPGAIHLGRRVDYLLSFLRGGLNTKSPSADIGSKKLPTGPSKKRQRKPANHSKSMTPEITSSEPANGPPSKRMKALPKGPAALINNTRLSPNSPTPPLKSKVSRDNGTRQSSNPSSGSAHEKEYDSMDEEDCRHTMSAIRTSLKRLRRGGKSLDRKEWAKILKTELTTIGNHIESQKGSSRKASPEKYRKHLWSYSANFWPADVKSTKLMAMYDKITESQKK

Chain of Protein translocase subunit SecA (Escherichia coli (strain K12)) (P10408 whole entry): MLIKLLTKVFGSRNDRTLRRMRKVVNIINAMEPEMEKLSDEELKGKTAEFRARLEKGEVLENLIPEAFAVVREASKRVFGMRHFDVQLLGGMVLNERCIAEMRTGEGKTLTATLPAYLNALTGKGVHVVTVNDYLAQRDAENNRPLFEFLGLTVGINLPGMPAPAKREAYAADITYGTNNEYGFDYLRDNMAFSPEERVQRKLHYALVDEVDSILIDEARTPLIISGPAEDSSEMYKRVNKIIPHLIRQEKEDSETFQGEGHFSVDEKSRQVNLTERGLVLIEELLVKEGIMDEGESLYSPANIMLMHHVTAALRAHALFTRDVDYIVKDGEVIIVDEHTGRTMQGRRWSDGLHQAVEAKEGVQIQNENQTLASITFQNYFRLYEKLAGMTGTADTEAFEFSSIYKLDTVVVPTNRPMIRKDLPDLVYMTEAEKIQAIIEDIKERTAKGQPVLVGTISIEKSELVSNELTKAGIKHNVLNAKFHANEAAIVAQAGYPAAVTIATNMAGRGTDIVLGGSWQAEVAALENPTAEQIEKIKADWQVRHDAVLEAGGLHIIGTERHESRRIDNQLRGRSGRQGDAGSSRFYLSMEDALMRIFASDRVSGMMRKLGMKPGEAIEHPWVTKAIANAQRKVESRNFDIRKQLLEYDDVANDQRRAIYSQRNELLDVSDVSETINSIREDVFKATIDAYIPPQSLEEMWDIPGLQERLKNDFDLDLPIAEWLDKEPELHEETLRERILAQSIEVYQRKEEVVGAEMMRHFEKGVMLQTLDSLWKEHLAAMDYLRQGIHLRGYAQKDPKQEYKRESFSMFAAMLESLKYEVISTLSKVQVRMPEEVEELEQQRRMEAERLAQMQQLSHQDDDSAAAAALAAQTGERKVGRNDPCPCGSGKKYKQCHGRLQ

Cn1cc(-c2csc(CN3CCOCC3)n2)cn1
Percent Effect [1]: 2.9%
Percent Effect [2]: 4.17%
Percent Effect [3]: -3.9%
Percent Effect [4]: 1.67%
Percent Effect [5]: 0.0972%
Percent Effect [6]: 8.39%
Percent Effect [7]: 1.58%
Percent Effect [8]: -3.07%
Percent Effect [9]: -1.05%
Percent Effect [10]: 2.56%
Percent Effect [11]: -1.39%

Cn1ccnc1CN1C[C@@H](CN2CCC(CO)CC2)[C@@H](CO)C1
Percent Effect [1]: -7.42%
Percent Effect [2]: 5.41%
Percent Effect [3]: -7.54%
Percent Effect [4]: 7.63%
Percent Effect [5]: 6.37%
Percent Effect [6]: -1.43%
Percent Effect [7]: 17.4%
Percent Effect [8]: 7.57%
Percent Effect [9]: 1.59%
Percent Effect [10]: 14.6%
Percent Effect [11]: -5.25%

CCOC(=O)N1CCN(c2nc(NCCCO)c3ccccc3n2)CC1
Percent Effect [1]: -3.88%
Percent Effect [2]: -1.33%
Percent Effect [3]: 5.25%
Percent Effect [4]: 7.39%
Percent Effect [5]: 5.5%
Percent Effect [6]: -0.88%
Percent Effect [7]: 0.739%
Percent Effect [8]: 15.2%
Percent Effect [9]: 2.12%
Percent Effect [10]: 5.13%
Percent Effect [11]: -3.87%

Cc1cccc(C(=O)NC(CN2CCCC2=O)c2ccccc2)n1 (stereo not given)
Percent Effect [1]: -2.94%
Percent Effect [2]: 13.2%
Percent Effect [3]: -3.02%
Percent Effect [4]: 7.02%
Percent Effect [5]: 5.83%
Percent Effect [6]: 6.13%
Percent Effect [7]: 8.35%
Percent Effect [8]: -4.47%
Percent Effect [9]: 5.39%
Percent Effect [10]: 21.9%
Percent Effect [11]: -10.3%

c1cc2nccc(CC3CCCN(Cc4ncc[nH]4)CC3)c2cn1 (stereo not given)
Percent Effect [1]: -2.14%
Percent Effect [2]: 9.46%
Percent Effect [3]: 4.64%
Percent Effect [4]: 12.8%
Percent Effect [5]: 5.34%
Percent Effect [6]: -2.09%
Percent Effect [7]: 9.98%
Percent Effect [8]: 12.3%
Percent Effect [9]: 11.8%
Percent Effect [10]: 24.7%
Percent Effect [11]: -17.2%

CCn1cc(CN2CCc3nc(N4CCOCC4)nc(O)c3CC2)cn1
Percent Effect [1]: -7.19%
Percent Effect [2]: 12.2%
Percent Effect [3]: -3.19%
Percent Effect [4]: 18.1%
Percent Effect [5]: 0.988%
Percent Effect [6]: -6.26%
Percent Effect [7]: 7.64%
Percent Effect [8]: 4.24%
Percent Effect [9]: 3.23%
Percent Effect [10]: 9.09%
Percent Effect [11]: -27.2%

Cc1noc(C)c1CN1CCN(C(=O)Cn2cncn2)CC1
Percent Effect [1]: -5.62%
Percent Effect [2]: 5.41%
Percent Effect [3]: -0.877%
Percent Effect [4]: 5%
Percent Effect [5]: 2.83%
Percent Effect [6]: 3.72%
Percent Effect [7]: -5.24%
Percent Effect [8]: -2.96%
Percent Effect [9]: 2.15%
Percent Effect [10]: 11.1%
Percent Effect [11]: -4.36%

Cc1ccc(CN2CCC3(CC2)OC(C(=O)N(C)C)c2ccccc23)o1 (stereo not given)
Percent Effect [1]: -0.000759%
Percent Effect [2]: 4%
Percent Effect [3]: -1.87%
Percent Effect [4]: -0.475%
Percent Effect [5]: -10.2%
Percent Effect [6]: -8.63%
Percent Effect [7]: 14.6%
Percent Effect [8]: 2.54%
Percent Effect [9]: 4.23%
Percent Effect [10]: 0%
Percent Effect [11]: -8.66%

CCOCC(O)CN1CCN(C(=O)C2CC2)CC1 (stereo not given)
Percent Effect [1]: -3.95%
Percent Effect [2]: 16.2%
Percent Effect [3]: 86.5%
Percent Effect [4]: -5.78%
Percent Effect [5]: 1.04%
Percent Effect [6]: -8.42%
Percent Effect [7]: 2.52%
Percent Effect [8]: 10.7%
Percent Effect [9]: 9.36%
Percent Effect [10]: 16.1%
Percent Effect [11]: -7.42%

CN(Cc1cc(-c2ccccc2)no1)C1CCCN(c2cccnn2)C1 (stereo not given)
Percent Effect [1]: -6.51%
Percent Effect [2]: -20.8%
Percent Effect [3]: 0.498%
Percent Effect [4]: 15.7%
Percent Effect [5]: -3.93%
Percent Effect [6]: -3.2%
Percent Effect [7]: 2.37%
Percent Effect [8]: 7.74%
Percent Effect [9]: 15.5%
Percent Effect [10]: 14.6%
Percent Effect [11]: 18.5%
